# Data as given in publication PMC7862700, “An all-to-all approach to the identification of sequence-specific readers for epigenetic DNA modifications on cytosine”.
# Experiments:
# Test in all cases: DAPPL (digital affinity profiling via proximity ligation, sequencing); 10 mM Tris-HCl pH 7.5, 50 mM NaCl, 1 mM DTT, 4% glycerol, room temperature, 30 min; GST-TFs on glutathione beads, 16-mer random dsDNA library, 0.1% formaldehyde crosslink after washing; high values mean tight binding
# FLI1 = biological target: T1, FLI1 (Homo sapiens, UniProt Q01543 1-452); conditions: protein: recombinant; tags: N-terminal GST; dsDNA, one strand shown
# T1 sequence: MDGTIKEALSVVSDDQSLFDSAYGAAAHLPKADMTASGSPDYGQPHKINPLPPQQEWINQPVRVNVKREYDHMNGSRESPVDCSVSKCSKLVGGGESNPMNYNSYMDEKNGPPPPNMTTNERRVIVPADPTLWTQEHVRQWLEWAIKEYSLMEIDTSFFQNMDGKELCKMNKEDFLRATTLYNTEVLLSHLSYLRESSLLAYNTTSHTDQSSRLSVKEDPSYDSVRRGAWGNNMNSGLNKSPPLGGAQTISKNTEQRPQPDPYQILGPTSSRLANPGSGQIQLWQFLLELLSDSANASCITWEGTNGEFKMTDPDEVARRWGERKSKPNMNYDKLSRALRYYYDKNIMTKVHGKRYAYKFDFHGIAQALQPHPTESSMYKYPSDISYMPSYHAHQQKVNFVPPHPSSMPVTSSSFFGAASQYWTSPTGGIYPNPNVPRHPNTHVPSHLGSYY
# In short: (§1)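 Human transcription factors were made in yeast as GST fusions, captured on glutathione beads and barcoded with DNA. With a tag-only sample included, the pool was incubated with 200 nmole of a random double-stranded 16-mer DNA library in Tris/NaCl/DTT/glycerol buffer at room temperature for 30 min, then crosslinked with 0.1% formaldehyde after washing, ligated by proximity, amplified and sequenced. For binding signal, each hexamer's read frequency for a factor is divided by its frequency for the tag-only sample.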
# ELK1 = biological target: T2, ELK1 (Homo sapiens, UniProt P19419 1-428); conditions: protein: recombinant; tags: N-terminal GST; dsDNA, one strand shown
# T2 sequence: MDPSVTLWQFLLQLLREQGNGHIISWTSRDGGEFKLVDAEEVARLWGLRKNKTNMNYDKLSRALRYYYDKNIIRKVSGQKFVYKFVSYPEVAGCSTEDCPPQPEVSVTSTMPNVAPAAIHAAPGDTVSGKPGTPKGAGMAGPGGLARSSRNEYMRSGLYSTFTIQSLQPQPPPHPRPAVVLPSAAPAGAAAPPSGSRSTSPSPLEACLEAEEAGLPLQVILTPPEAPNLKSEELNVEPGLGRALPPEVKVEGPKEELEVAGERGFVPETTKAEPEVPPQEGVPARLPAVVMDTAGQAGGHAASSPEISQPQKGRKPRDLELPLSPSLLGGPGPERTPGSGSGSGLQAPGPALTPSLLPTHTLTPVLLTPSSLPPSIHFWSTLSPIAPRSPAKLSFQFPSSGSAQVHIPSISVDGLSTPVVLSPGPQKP
# In short: as §1
# GABPA = biological target: T3, GABPA (Homo sapiens, UniProt Q06546 1-454); conditions: protein: recombinant; tags: N-terminal GST; dsDNA, one strand shown
# T3 sequence: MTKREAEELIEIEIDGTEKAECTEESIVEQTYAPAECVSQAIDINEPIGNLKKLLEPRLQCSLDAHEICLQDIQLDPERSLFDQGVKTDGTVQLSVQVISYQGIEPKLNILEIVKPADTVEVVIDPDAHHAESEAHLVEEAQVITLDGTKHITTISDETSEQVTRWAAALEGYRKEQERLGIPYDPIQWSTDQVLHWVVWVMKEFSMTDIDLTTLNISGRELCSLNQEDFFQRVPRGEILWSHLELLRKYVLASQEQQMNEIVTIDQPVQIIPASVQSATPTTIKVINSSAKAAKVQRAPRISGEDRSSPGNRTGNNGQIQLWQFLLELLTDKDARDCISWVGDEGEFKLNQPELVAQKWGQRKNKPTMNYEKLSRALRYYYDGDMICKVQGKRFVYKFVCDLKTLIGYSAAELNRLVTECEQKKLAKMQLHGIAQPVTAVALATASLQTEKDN
# In short: as §1
# ERG = biological target: T4, ERG (Homo sapiens, UniProt P11308 1-479); conditions: protein: recombinant; tags: N-terminal GST; dsDNA, one strand shown
# T4 sequence: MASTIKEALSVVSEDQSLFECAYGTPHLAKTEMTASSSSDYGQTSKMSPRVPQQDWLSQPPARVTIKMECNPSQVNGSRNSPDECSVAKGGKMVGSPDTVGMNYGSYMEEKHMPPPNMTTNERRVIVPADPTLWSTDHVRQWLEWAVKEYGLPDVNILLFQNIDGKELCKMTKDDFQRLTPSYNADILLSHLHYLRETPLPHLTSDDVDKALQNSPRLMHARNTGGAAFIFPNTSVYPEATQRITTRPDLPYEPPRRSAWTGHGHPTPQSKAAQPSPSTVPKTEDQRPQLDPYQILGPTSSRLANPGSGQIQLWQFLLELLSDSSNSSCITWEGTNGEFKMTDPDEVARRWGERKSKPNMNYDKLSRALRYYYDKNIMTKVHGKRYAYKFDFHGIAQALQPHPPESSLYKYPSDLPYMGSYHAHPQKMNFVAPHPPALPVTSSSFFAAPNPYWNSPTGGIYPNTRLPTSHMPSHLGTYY
# In short: as §1
# ELF1 = ELF1 (Homo sapiens, UniProt P32519 1-619); conditions: protein: recombinant; tags: N-terminal GST; dsDNA, one strand shown
# In short: as §1
# EHF = biological target: T5, EHF (Homo sapiens, UniProt Q9NZC4 1-300); conditions: protein: recombinant; tags: N-terminal GST; dsDNA, one strand shown
# T5 sequence: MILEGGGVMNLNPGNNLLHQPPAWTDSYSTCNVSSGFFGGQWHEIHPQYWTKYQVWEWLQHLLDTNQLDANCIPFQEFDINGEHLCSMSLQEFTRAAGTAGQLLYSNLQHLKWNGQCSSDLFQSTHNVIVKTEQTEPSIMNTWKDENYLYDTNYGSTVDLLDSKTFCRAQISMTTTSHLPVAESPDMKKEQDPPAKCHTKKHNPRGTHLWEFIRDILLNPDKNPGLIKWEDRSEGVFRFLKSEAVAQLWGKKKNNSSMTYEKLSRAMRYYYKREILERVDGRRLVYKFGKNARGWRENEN
# In short: as §1
# SPI1 = SPI1 (Homo sapiens, UniProt P17947 1-270); conditions: protein: recombinant; tags: N-terminal GST; dsDNA, one strand shown
# In short: as §1
# SPIB = SPIB (Homo sapiens, UniProt Q01892 1-262); conditions: protein: recombinant; tags: N-terminal GST; dsDNA, one strand shown
# In short: as §1
# ELK3 = biological target: T6, ELK3 (Homo sapiens, UniProt P41970 1-407); conditions: protein: recombinant; tags: N-terminal GST; dsDNA, one strand shown
# T6 sequence: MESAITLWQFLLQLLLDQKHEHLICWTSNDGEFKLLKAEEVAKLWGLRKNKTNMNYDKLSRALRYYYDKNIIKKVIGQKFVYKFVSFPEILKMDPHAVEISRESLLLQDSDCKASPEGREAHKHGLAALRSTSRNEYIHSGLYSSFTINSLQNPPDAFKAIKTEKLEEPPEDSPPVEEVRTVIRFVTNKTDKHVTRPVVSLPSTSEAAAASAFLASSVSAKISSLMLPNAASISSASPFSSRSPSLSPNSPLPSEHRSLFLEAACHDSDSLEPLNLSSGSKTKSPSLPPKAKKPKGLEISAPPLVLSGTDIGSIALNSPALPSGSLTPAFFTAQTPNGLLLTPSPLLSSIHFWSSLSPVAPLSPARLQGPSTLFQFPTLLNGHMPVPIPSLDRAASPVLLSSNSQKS
# In short: as §1
# FEV = biological target: T7, FEV (Homo sapiens, UniProt Q99581 1-238); conditions: protein: recombinant; tags: N-terminal GST; dsDNA, one strand shown
# T7 sequence: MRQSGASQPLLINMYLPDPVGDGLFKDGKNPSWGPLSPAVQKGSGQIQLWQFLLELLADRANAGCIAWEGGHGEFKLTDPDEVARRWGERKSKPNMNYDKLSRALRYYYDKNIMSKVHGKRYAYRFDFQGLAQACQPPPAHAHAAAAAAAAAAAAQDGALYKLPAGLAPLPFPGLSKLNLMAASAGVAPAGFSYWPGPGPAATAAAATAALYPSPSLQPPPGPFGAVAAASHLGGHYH
# In short: as §1
# ETV5 = ETV5 (Homo sapiens, UniProt P41161 1-510); conditions: protein: recombinant; tags: N-terminal GST; dsDNA, one strand shown
# In short: as §1
# HSF1 = HSF1 (Homo sapiens, UniProt Q00613 1-529); conditions: protein: recombinant; tags: N-terminal GST; chain copies: 3; dsDNA, one strand shown
# In short: as §1
# SPIC = biological target: T8, SPIC (Homo sapiens, UniProt Q8N5J4 1-248); conditions: protein: recombinant; tags: N-terminal GST; dsDNA, one strand shown
# T8 sequence: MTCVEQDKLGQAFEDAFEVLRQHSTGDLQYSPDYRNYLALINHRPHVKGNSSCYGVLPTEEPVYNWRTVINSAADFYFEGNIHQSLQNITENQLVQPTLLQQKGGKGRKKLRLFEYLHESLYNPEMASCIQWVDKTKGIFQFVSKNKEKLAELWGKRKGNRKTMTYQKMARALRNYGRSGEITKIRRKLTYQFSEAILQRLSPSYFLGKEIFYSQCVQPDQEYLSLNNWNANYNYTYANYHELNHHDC
# In short: as §1
# ELF4 = ELF4 (Homo sapiens, UniProt Q99607 1-663); conditions: protein: recombinant; tags: N-terminal GST; dsDNA, one strand shown
# In short: as §1
# ELK4 = biological target: T9, ELK4 (Homo sapiens, UniProt P28324-2 1-405); conditions: protein: recombinant; tags: N-terminal GST; dsDNA, one strand shown
# T9 sequence: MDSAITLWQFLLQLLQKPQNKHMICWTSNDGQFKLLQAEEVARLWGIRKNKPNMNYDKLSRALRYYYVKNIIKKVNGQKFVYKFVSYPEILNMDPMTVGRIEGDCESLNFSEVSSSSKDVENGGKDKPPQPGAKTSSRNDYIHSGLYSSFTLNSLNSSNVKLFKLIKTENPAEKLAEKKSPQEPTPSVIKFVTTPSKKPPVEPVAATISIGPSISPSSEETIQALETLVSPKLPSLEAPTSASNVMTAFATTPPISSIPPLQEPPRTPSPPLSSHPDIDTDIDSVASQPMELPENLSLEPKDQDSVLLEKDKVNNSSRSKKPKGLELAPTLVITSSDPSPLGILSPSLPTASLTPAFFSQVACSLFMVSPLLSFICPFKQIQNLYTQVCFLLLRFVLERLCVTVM
# In short: as §1
# ETV2 = biological target: T10, ETV2 (Homo sapiens, UniProt O00321 1-342); conditions: protein: recombinant; tags: N-terminal GST; dsDNA, one strand shown
# T10 sequence: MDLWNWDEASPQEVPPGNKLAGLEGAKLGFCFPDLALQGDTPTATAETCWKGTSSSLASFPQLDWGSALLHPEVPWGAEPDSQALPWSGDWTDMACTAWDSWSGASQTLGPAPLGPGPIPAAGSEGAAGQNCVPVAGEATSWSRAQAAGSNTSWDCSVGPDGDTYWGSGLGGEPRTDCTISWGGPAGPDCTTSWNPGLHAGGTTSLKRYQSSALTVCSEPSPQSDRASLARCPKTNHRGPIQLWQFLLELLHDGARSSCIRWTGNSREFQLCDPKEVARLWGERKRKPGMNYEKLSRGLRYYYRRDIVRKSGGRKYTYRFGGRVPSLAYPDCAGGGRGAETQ
# In short: as §1
# ELF3 = biological target: T11, ELF3 (Homo sapiens, UniProt P78545 1-371); conditions: protein: recombinant; tags: N-terminal GST; dsDNA, one strand shown
# T11 sequence: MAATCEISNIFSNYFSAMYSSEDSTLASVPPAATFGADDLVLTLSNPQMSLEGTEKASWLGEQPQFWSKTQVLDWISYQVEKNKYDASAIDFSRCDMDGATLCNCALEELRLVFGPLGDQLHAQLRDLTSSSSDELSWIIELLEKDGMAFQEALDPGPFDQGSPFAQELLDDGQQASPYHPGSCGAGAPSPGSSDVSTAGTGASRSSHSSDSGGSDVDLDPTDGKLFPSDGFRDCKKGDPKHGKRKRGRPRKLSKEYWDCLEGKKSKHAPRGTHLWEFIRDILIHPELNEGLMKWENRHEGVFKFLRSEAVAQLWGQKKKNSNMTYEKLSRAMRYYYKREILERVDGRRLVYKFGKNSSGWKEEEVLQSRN
# In short: as §1
# CRX = CRX (Homo sapiens, UniProt O43186 1-299); conditions: protein: recombinant; tags: N-terminal GST; dsDNA, one strand shown
# In short: as §1
# ETV1 = ETV1 (Homo sapiens, UniProt P50549 1-477); conditions: protein: recombinant; tags: N-terminal GST; dsDNA, one strand shown
# In short: as §1
# HSF1, sequence (Q00613 whole entry): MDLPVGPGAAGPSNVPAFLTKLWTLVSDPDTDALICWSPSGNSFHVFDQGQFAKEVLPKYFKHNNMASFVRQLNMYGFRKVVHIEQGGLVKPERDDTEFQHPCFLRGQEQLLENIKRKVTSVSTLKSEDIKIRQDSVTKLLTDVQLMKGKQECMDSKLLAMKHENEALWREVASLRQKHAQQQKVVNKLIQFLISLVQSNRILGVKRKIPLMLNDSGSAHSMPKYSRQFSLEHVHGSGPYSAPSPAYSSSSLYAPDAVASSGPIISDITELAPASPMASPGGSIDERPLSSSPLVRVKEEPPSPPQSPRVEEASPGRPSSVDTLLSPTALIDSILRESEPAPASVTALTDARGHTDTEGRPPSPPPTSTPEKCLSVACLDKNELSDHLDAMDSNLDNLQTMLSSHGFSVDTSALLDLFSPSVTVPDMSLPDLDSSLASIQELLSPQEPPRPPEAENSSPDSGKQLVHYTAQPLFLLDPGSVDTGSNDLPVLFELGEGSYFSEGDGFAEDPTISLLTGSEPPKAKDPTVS
# CRX, sequence (O43186 whole entry): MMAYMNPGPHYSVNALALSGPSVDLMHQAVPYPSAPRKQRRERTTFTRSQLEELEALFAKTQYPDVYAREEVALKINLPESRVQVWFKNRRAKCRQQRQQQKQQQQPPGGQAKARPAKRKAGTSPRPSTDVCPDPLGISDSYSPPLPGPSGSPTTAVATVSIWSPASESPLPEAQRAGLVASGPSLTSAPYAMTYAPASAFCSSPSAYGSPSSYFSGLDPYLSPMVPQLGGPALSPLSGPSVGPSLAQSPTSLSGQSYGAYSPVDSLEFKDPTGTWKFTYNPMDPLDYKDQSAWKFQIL
# ELF1, sequence (P32519 whole entry): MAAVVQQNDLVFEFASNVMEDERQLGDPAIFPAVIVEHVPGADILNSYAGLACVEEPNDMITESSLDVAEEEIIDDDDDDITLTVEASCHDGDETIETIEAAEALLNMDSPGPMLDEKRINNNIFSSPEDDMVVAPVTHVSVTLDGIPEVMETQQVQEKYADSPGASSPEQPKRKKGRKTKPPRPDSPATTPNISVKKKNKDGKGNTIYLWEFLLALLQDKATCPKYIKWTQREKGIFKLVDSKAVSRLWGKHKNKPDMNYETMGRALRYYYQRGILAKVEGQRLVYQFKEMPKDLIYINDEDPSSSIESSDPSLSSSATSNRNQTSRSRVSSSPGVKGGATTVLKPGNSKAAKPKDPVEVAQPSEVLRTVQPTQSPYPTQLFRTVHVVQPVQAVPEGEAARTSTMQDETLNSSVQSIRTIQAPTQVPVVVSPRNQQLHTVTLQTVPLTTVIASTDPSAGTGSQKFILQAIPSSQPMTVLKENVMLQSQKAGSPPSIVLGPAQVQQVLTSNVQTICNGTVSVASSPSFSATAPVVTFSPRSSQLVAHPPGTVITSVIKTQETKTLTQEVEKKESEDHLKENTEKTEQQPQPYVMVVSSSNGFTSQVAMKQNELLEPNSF
# SPIB, sequence (Q01892 whole entry): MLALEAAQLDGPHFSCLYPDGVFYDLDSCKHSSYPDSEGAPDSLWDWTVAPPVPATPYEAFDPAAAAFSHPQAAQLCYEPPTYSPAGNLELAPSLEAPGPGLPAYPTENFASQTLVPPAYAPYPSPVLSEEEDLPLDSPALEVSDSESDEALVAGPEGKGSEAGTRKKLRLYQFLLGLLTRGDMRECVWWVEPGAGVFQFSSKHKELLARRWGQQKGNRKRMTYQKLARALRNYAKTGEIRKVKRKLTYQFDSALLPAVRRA
# ELF4, sequence (Q99607 whole entry): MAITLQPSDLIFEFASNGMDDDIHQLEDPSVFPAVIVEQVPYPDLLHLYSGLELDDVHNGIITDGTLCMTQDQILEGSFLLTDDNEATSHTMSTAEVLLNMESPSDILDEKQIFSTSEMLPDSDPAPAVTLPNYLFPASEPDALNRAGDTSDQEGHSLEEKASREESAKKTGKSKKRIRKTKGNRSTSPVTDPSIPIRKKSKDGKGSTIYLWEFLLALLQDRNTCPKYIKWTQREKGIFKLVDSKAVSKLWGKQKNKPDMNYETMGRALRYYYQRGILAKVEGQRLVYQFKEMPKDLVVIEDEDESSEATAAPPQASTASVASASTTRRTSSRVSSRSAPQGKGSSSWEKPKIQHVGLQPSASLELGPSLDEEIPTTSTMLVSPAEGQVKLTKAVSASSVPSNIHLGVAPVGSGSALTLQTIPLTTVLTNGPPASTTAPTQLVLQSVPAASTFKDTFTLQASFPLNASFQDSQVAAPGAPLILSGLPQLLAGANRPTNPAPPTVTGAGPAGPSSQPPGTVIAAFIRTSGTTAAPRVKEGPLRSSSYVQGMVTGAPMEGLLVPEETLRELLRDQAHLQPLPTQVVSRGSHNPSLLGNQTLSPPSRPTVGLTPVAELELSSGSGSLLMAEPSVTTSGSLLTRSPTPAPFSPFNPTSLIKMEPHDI
# ETV5, sequence (P41161 whole entry): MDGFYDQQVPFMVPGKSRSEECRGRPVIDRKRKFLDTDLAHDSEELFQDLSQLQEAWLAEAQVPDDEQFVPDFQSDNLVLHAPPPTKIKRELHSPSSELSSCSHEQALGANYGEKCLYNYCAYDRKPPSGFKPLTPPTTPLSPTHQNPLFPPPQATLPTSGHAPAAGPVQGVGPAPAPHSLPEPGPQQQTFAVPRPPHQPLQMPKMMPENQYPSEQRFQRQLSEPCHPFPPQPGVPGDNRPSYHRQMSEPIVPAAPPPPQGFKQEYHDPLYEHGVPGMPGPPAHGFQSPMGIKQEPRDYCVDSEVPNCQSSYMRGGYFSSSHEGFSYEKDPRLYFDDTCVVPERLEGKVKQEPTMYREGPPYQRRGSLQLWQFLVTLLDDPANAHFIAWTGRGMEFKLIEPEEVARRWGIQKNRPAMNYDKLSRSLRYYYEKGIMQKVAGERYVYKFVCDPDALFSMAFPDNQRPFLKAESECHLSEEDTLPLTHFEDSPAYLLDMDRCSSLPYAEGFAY
# ETV1, sequence (P50549 whole entry): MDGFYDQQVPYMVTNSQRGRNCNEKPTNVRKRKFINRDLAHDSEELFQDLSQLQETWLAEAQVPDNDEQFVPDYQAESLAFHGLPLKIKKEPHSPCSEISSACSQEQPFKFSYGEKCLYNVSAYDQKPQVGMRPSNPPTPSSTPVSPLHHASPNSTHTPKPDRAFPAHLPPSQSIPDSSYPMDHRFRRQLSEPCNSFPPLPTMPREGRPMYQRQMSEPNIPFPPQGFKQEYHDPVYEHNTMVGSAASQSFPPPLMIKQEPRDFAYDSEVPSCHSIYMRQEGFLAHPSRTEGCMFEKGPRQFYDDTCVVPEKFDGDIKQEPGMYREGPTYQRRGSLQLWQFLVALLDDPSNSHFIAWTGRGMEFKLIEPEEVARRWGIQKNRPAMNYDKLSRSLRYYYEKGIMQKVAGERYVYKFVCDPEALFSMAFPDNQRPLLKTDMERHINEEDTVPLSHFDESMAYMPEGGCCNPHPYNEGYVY
sequence,measurement,setting,value
CACTTC,binding signal,FLI1,"3.41 fold enrichment (6-mer frequency, TF over GST control)"
same,binding signal,ELK1,"3.77 fold enrichment (6-mer frequency, TF over GST control)"
same,binding signal,GABPA,"3.25 fold enrichment (6-mer frequency, TF over GST control)"
same,binding signal,ERG,"4.19 fold enrichment (6-mer frequency, TF over GST control)"
same,binding signal,ELF1,"3.41 fold enrichment (6-mer frequency, TF over GST control)"
same,binding signal,EHF,"3.63 fold enrichment (6-mer frequency, TF over GST control)"
same,binding signal,SPI1,"5.56 fold enrichment (6-mer frequency, TF over GST control)"
same,binding signal,SPIB,"3.54 fold enrichment (6-mer frequency, TF over GST control)"
same,binding signal,ELK3,"3.97 fold enrichment (6-mer frequency, TF over GST control)"
same,binding signal,FEV,"5.06 fold enrichment (6-mer frequency, TF over GST control)"
same,binding signal,ETV5,"3.62 fold enrichment (6-mer frequency, TF over GST control)"
same,binding signal,HSF1,"1.3 fold enrichment (6-mer frequency, TF over GST control)"
same,binding signal,SPIC,"3.53 fold enrichment (6-mer frequency, TF over GST control)"
same,binding signal,ELF4,"3.48 fold enrichment (6-mer frequency, TF over GST control)"
same,binding signal,ELK4,"3.01 fold enrichment (6-mer frequency, TF over GST control)"
same,binding signal,ETV2,"3.4 fold enrichment (6-mer frequency, TF over GST control)"
same,binding signal,ELF3,"3.05 fold enrichment (6-mer frequency, TF over GST control)"
same,binding signal,CRX,"1.07 fold enrichment (6-mer frequency, TF over GST control)"
same,binding signal,ETV1,"3.73 fold enrichment (6-mer frequency, TF over GST control)"
